PubChem BioAssay (NCI)
Compounds without any hit were thinned out: in the full panel of roughly 79,000, 15% have a hit. Unmarked numbers belong to inactive results. Activity calls are given as the source filed them. Rule as the data show it: active = growth inhibition above about 70%; inactive = the rest.

Assay: NCI Yeast Anticancer Drug Screen. Data for the cln2 rad14 strain (AID 165);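 also: 0% = growth equal to vehicle treated cultures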
Conditions: S. cerevisiae cln2 rad14 strain, at 50.0 µM, hits give high values
How it was run: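 Readout is yeast growth inhibition versus vehicle-treated controls, using a strain with cln2 and rad14 alterations exposed to compound.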

| SMILES | growth inhibition |
| --- | --- |
| COc1ccc(OC)c(NC(=O)CCC/C(CC(=O)c2ccc(O)c(OC)c2)=N\Nc2ccc([N+](=O)[O-])cc2)c1 | 23.1% |
| COC(=O)C1c2ccccc2CC(=O)N1N (configuration not stated) | 8.25% |
| C=C1C(C2(C)C=CC(=O)OC3(C)COC(=O)CC32)C(OC=O)C(OC(=O)C(O)C(C)CC)C2(C)C(c3ccoc3)CC(OC(C)=O)C12O (configuration not stated) | -0.45% |
| O=C1OC(=O)c2c1ccc1ccccc21 | -8.35% |
| Cn1c(N)c(N=Cc2ccc(Cl)cc2)c(=O)n(C)c1=O | -16.5% |
| COC(=O)c1cc(-c2ccc3ccccc3c2)[nH]c(=O)c1C#N | 46.9% |
| CC1=NN(c2ccccc2)C(=O)/C1=C(\[O-])c1ccccc1.CC1=NN(c2ccccc2)C(=O)/C1=C(\[O-])c1ccccc1.CC1=NN(c2ccccc2)C(=O)/C1=C(\[O-])c1ccccc1.[Fe+3] | -16.7% |
| O=C1C(Br)=C(Br)C(=O)C2=C1C1c3ccccc3C2c2ccccc21 | 97% (active) |
| O=C(O)Cc1ccc2ccccc2c1 | 3.6% |
| O=c1[nH]c2cc(Br)c(Br)cc2c2ccc(Br)cc12 | 1.3% |
| O=C(C[n+]1cccc(CO)c1)c1ccc(-c2ccc(C(=O)C[n+]3cccc(CO)c3)cc2)cc1 | -4.7% |
| O=C(O)C(c1ccc(-c2ccccc2)cc1)C1CCCCC1 (configuration not stated) | 3.35% |
| COC(=O)/C=C(/C=C1/C(C#N)=C(N)N(c2ccc(Cl)cc2)C1(C)/C(=C/C(=O)OC)C(=O)OC)C(=O)OC (configuration not stated) | 6.95% |
| COc1cccc(Oc2cccc[n+]2CC(C)=O)c1 | 8.4% |
| CCOC(=O)C1=C(Nc2ccc(F)cc2)C(=O)N(C(C)(C)C)C1 | 6.35% |
| CCNc1ccc(C)cc1 | -14% |

| SMILES | growth inhibition |
| --- | --- |
| Cc1cc(O)c(/C=N/c2nc(-c3ccc([N+](=O)[O-])cc3)cs2)c(=O)o1 | 20.1% |
| Nc1ccc(S(=O)(=O)Nc2ccccn2)cc1 | -41.4% |
| O=C(Cc1csc(N=Nc2c(O)[nH]c3ccccc23)n1)Nc1ccccc1 | -8.75% |
| Cc1ccc(S(=O)(=O)Cc2c(C)cc(C)cc2C)cc1 | -30.9% |
| O=C1Nc2ccccc2C1O (configuration not stated) | -17.7% |
| COC(=O)C1(OC)C(=O)NC2=C1C(=O)c1ccccc1C2=O (configuration not stated) | -18.8% |
| O=C(Nc1ccc(Cl)c(Cl)c1)Oc1ccc(-c2ccccc2)cc1 | 43.6% |
| COc1cc(/C=N/NC(N)=S)cc(OC)c1 | -35.9% |
| CC(C)=NNC(=O)COCC(=O)NN=C(C)C | -84.5% |
| O=S(=O)(Cl)c1cccc2c(S(=O)(=O)Cl)cccc12 | -40.5% |
| COc1cc(Br)c(CC2c3cc(OC)c(OC)cc3CCN2C)cc1OC (configuration not stated) | 3.2% |
| COc1ccc(C(=O)Nc2ccn(CCOC(=O)c3ccc(OC)cc3)c(=O)n2)cc1 | -4% |
| CC(N=C(N)N)C(=O)O (configuration not stated) | -12.5% |
| CN1CCC(=O)C(c2ccccc2)(c2ccccc2)CC1 | -24.9% |
| CC1(C)C(=O)OC(n2ccc(=O)[nH]c2=O)C1=O (configuration not stated) | -43.9% |
| Fc1ccccc1C1CC(c2ccc3ccccc3c2)=Nc2ccccc2S1 (configuration not stated) | 13.4% |

Assay: NCI Yeast Anticancer Drug Screen. Data for the bub3 strain (AID 167)
Conditions: S. cerevisiae bub3 mutant strain, at 50.0 µM, hits give high values
How it was run: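 Compounds were applied to a genetically altered yeast strain carrying a cell-cycle control defect. Growth inhibition was scored against vehicle-treated controls.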

| SMILES | growth inhibition |
| --- | --- |
| Nc1ccccc1C(=O)Nc1ccccn1 | 0.45% |
| O=C(NC(=O)c1c(Cl)nc2sccn12)Nc1ccc(Cl)cc1 | -0.6% |
| CCOC(=O)C(CCc1ccc([N+](=O)[O-])cc1)(CCc1ccc([N+](=O)[O-])cc1)C(=O)OCC | -0.3% |
| CCOC(=O)CCCCCCCCCC[N+](CC)(CC)CC(=O)c1ccc(NC(C)=O)cc1 | 16.8% |
| Cc1cccc(C)c1NC(=O)C1C(=O)N(c2c(C)cccc2C)C(=O)/C1=N\NC(N)=S (configuration not stated) | -31.1% |
| CCN(CC)C(=O)C(C(=O)OC)c1ccccc1 (configuration not stated) | 10% |
| CC(=O)C(Cc1cccc([N+](=O)[O-])c1)Cc1cccc([N+](=O)[O-])c1 | 15.8% |
| c1ccc(-n2nnnc2-c2nnnn2-c2ccccc2)cc1 | 20.7% |
| COc1ccc(OC)c(NC(=O)CCC/C(CC(=O)c2ccc(O)c(OC)c2)=N\Nc2ccc([N+](=O)[O-])cc2)c1 | -6% |
| COC(=O)C1c2ccccc2CC(=O)N1N (configuration not stated) | 7.05% |
| C=C1C(C2(C)C=CC(=O)OC3(C)COC(=O)CC32)C(OC=O)C(OC(=O)C(O)C(C)CC)C2(C)C(c3ccoc3)CC(OC(C)=O)C12O (configuration not stated) | 16.3% |
| O=C1OC(=O)c2c1ccc1ccccc21 | 0.95% |
| Cn1c(N)c(N=Cc2ccc(Cl)cc2)c(=O)n(C)c1=O | -7.75% |
| COC(=O)c1cc(-c2ccc3ccccc3c2)[nH]c(=O)c1C#N | 23.2% |
| CC1=NN(c2ccccc2)C(=O)/C1=C(\[O-])c1ccccc1.CC1=NN(c2ccccc2)C(=O)/C1=C(\[O-])c1ccccc1.CC1=NN(c2ccccc2)C(=O)/C1=C(\[O-])c1ccccc1.[Fe+3] | -2.9% |
| O=C1C(Br)=C(Br)C(=O)C2=C1C1c3ccccc3C2c2ccccc21 | 98.2% (active) |
| O=C(O)Cc1ccc2ccccc2c1 | 0.45% |
| O=c1[nH]c2cc(Br)c(Br)cc2c2ccc(Br)cc12 | 5.8% |
| O=C(C[n+]1cccc(CO)c1)c1ccc(-c2ccc(C(=O)C[n+]3cccc(CO)c3)cc2)cc1 | -1.7% |
| O=C(O)C(c1ccc(-c2ccccc2)cc1)C1CCCCC1 (configuration not stated) | 45% |

| SMILES | growth inhibition |
| --- | --- |
| COC(=O)/C=C(/C=C1/C(C#N)=C(N)N(c2ccc(Cl)cc2)C1(C)/C(=C/C(=O)OC)C(=O)OC)C(=O)OC (configuration not stated) | 21.8% |
| COc1cccc(Oc2cccc[n+]2CC(C)=O)c1 | 0.3% |
| CCOC(=O)C1=C(Nc2ccc(F)cc2)C(=O)N(C(C)(C)C)C1 | 31.4% |
| CCNc1ccc(C)cc1 | -5.15% |
| Cc1cc(O)c(/C=N/c2nc(-c3ccc([N+](=O)[O-])cc3)cs2)c(=O)o1 | -7.7% |
| Nc1ccc(S(=O)(=O)Nc2ccccn2)cc1 | -20.2% |
| O=C(Cc1csc(N=Nc2c(O)[nH]c3ccccc23)n1)Nc1ccccc1 | -7.05% |
| Cc1ccc(S(=O)(=O)Cc2c(C)cc(C)cc2C)cc1 | -10.6% |
| O=C1Nc2ccccc2C1O (configuration not stated) | 11.1% |
| COC(=O)C1(OC)C(=O)NC2=C1C(=O)c1ccccc1C2=O (configuration not stated) | 9.3% |
| O=C(Nc1ccc(Cl)c(Cl)c1)Oc1ccc(-c2ccccc2)cc1 | 87.5% (active) |
| COc1cc(/C=N/NC(N)=S)cc(OC)c1 | -17.6% |
| CC(C)=NNC(=O)COCC(=O)NN=C(C)C | -22.9% |
| O=S(=O)(Cl)c1cccc2c(S(=O)(=O)Cl)cccc12 | -10.4% |
| COc1cc(Br)c(CC2c3cc(OC)c(OC)cc3CCN2C)cc1OC (configuration not stated) | -7.95% |
| COc1ccc(C(=O)Nc2ccn(CCOC(=O)c3ccc(OC)cc3)c(=O)n2)cc1 | 2.8% |
| CC(N=C(N)N)C(=O)O (configuration not stated) | 5.3% |
| CN1CCC(=O)C(c2ccccc2)(c2ccccc2)CC1 | 28.4% |
| CC1(C)C(=O)OC(n2ccc(=O)[nH]c2=O)C1=O (configuration not stated) | -10.8% |
| Fc1ccccc1C1CC(c2ccc3ccccc3c2)=Nc2ccccc2S1 (configuration not stated) | 10.4% |
